Measured values as given in PubChem BioAssay (NCI).
Compounds without any hit were thinned out: in the full panel of roughly 79,000, 15% have a hit. Calls of active or inactive are those of the source. No stated cut-off is given here; in the data, active means growth inhibition above about 70%; inactive means the rest.

Key:
[1] = NCI Yeast Anticancer Drug Screen. Data for the rad52 strain (AID 147);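 further: 0% = growth of vehicle-treated control cultures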; settings: S. cerevisiae rad52 mutant growth inhibition, stronger effect = higher value
Outline: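 Yeast strain carrying a DNA damage repair alteration was exposed to test compounds. Growth inhibition was measured relative to vehicle-treated controls.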

[2] = NCI Yeast Anticancer Drug Screen. Data for the wt1 strain (AID 149);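 further: 0% = growth of vehicle-treated wt1 cultures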; settings: S. cerevisiae wt1 strain (SPY 50644) growth inhibition, stronger effect = higher value
Outline: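 Measured: growth of wt1 yeast under compound versus vehicle treatment, reported as inhibition.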

[3] = NCI Yeast Anticancer Drug Screen. Data for the rad50EPP+ strain (AID 151);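 further: 0% = growth of vehicle-treated control cultures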; settings: S. cerevisiae rad50 mutant strain, stronger effect = higher value
Outline: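 Yeast strain carrying rad50 alteration (rad50EPP+) exposed to compounds; growth inhibition measured relative to vehicle-treated controls.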

[4] = NCI Yeast Anticancer Drug Screen. Data for the mgt1 strain (AID 153); settings: S. cerevisiae mgt1 mutant growth inhibition, stronger effect = higher value
Outline: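 Yeast mgt1 strain (DNA repair/cell-cycle alteration panel) exposed to compounds; growth inhibition measured relative to vehicle-treated controls.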

[5] = NCI Yeast Anticancer Drug Screen. Data for the rad50 strain (AID 155);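 further: 0% = growth of vehicle-only cultures of the same strain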; settings: S. cerevisiae rad50 strain growth inhibition, stronger effect = higher value
Outline: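 Growth of the mutant yeast was measured after compound exposure and referenced to vehicle-treated cultures.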

[6] = NCI Yeast Anticancer Drug Screen. Data for the mec2-1 strain (AID 157); settings: S. cerevisiae mec2-1 strain, stronger effect = higher value
Outline: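 mec2-1 yeast strain, carrying an alteration in DNA damage repair or cell cycle control, was exposed to compounds; growth inhibition was measured relative to vehicle-treated controls.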

[7] = NCI Yeast Anticancer Drug Screen. Data for the rad14 strain (AID 159);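 further: 0% = growth of vehicle-treated control cultures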; settings: S. cerevisiae rad14 strain growth inhibition, stronger effect = higher value
Outline: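 Here, inhibition of yeast growth was measured after compound exposure, using a strain with a genetic defect in DNA damage repair and vehicle-treated cultures as the reference.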

[8] = NCI Yeast Anticancer Drug Screen. Data for the sgs1 mgt1 strain (AID 161);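 further: 0% = growth of cultures given vehicle only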; settings: S. cerevisiae sgs1 mgt1 strain, stronger effect = higher value
Outline: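 Compounds are added to genetically altered yeast, and growth is compared with cultures given vehicle alone to give percent inhibition.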

[9] = NCI Yeast Anticancer Drug Screen. Data for the CLN2oe strain (AID 163);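 further: 0% = growth of vehicle-only control cultures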; settings: S. cerevisiae CLN2oe strain, stronger effect = higher value
Outline: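 Yeast cells carrying a defined cell-cycle control alteration were exposed to test compounds. Growth inhibition was scored against vehicle-treated control cultures.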

[10] = NCI Yeast Anticancer Drug Screen. Data for the cln2 rad14 strain (AID 165);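 further: 0% = growth equal to vehicle treated cultures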; settings: S. cerevisiae cln2 rad14 strain, stronger effect = higher value
Outline: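 Yeast carrying cln2 and rad14 alterations (cell cycle control and DNA damage repair) were exposed to compounds. Growth inhibition was measured against vehicle-treated controls.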

[11] = NCI Yeast Anticancer Drug Screen. Data for the bub3 strain (AID 167); settings: S. cerevisiae bub3 mutant strain, stronger effect = higher value
Outline: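 Whole-cell yeast assay. The mutant strain was incubated with compounds, and growth inhibition was determined by comparison with vehicle-treated cells.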

[12] = NCI Yeast Anticancer Drug Screen. Data for the wt2 strain (AID 169);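 further: 0% = growth of vehicle-treated yeast cultures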; settings: S. cerevisiae wt2 strain growth inhibition, stronger effect = higher value
Outline: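 Yeast cells were exposed to test compounds, and growth inhibition was measured relative to vehicle-treated controls.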

[13] = NCI Yeast Anticancer Drug Screen. Data for the mlh1 strain (AID 171);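 further: 0% = growth of vehicle-treated control cultures of the same strain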; settings: S. cerevisiae mlh1 strain growth inhibition, stronger effect = higher value
Outline: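 Yeast carrying a defined genetic alteration in DNA damage repair or cell cycle control were exposed to test compounds. Growth inhibition was measured relative to vehicle-treated controls.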

[14] = NCI Yeast Anticancer Drug Screen. Data for the sgs1 strain (AID 173);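 further: 0% = growth of vehicle-only control cultures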; settings: S. cerevisiae sgs1 mutant, stronger effect = higher value
Outline: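 Yeast mutant strains carrying defined defects in DNA damage repair or cell cycle control were exposed to test compounds. Growth inhibition was scored against vehicle-treated controls.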

[15] = NCI Yeast Anticancer Drug Screen. Data for the mlh1 rad18 strain (AID 175); settings: S. cerevisiae mlh1 rad18 strain growth inhibition, stronger effect = higher value
Outline: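 Growth inhibition of the yeast strain was measured after compound exposure and expressed relative to vehicle-treated controls. The strain carries defined defects in DNA damage repair.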

[16] = NCI Yeast Anticancer Drug Screen. Data for the rad18 strain (AID 177); settings: S. cerevisiae rad18 mutant growth inhibition, stronger effect = higher value
Outline: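 Yeast carrying a defined DNA damage repair alteration were exposed to compounds. Growth inhibition was expressed relative to vehicle-treated controls.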

[17] = at 5.0 µM (retest, dose inferred, filed as 0.5)
[18] = at 50.0 µM (retest, dose inferred, filed as 5.0)

Measured: growth inhibition

CCN(CC)CC(=O)c1ccc2cc(Cl)c3ccccc3c2c1
inactive: [1]; at 1.2 µM 14% | [1]; at 3.7 µM 30% | [2]; at 1.2 µM 6% | [2]; at 3.7 µM 17% | [3]; at 1.2 µM 68% | [4]; at 1.2 µM 0% | [4]; at 3.7 µM 13% | [5]; at 1.2 µM 9% | [5]; at 3.7 µM 18% | [5]; [17] 26% | [6]; at 1.2 µM 12% | [6]; at 3.7 µM 24% | [6]; [17] 26% | [7]; at 1.2 µM 6% | [7]; at 3.7 µM 13% | [8]; [17] 42% | [9]; at 1.2 µM 8% | [9]; at 3.7 µM 11% | [10]; [17] 6% | [11]; at 1.2 µM -4% | [11]; at 3.7 µM 3% | [11]; [17] 10% | [12]; at 1.2 µM 7% | [12]; at 3.7 µM 24% | [13]; at 1.2 µM 12% | [13]; at 3.7 µM 23% | [14]; at 1.2 µM 25% | [14]; at 3.7 µM 53% | [15]; [17] 48% | [16]; at 1.2 µM 20% | [16]; at 3.7 µM 42%
active: [1]; at 11.0 µM 99% | [1]; at 33.0 µM 98% | [1]; at 100.0 µM 98% | [2]; at 11.0 µM 99% | [2]; at 33.0 µM 98% | [2]; at 100.0 µM 98% | [3]; at 3.7 µM 85% | [3]; at 11.0 µM 98% | [3]; at 33.0 µM 98% | [3]; at 100.0 µM 98% | [4]; at 11.0 µM 99% | [4]; at 33.0 µM 99% | [4]; at 100.0 µM 99% | [5]; at 11.0 µM 98% | [5]; at 33.0 µM 98% | [5]; [18] 98% | [5]; at 50.0 µM 99% | [5]; at 100.0 µM 98% | [6]; at 11.0 µM 99% | [6]; at 33.0 µM 99% | [6]; [18] 99% | [6]; at 50.0 µM 99.2% | [6]; at 100.0 µM 99% | [7]; at 11.0 µM 99% | [7]; at 33.0 µM 99% | [7]; at 100.0 µM 99% | [8]; [18] 99% | [8]; at 50.0 µM 99.2% | [9]; at 11.0 µM 99% | [9]; at 33.0 µM 98% | [9]; at 100.0 µM 99% | [10]; [18] 99% | [10]; at 50.0 µM 99.2% | [11]; at 11.0 µM 98% | [11]; at 33.0 µM 98% | [11]; [18] 98% | [11]; at 50.0 µM 99.2% | [11]; at 100.0 µM 98% | [12]; at 11.0 µM 99% | [12]; at 33.0 µM 98% | [12]; at 100.0 µM 98% | [13]; at 11.0 µM 99% | [13]; at 33.0 µM 99% | [13]; at 100.0 µM 98% | [14]; at 11.0 µM 99% | [14]; at 33.0 µM 98% | [14]; at 100.0 µM 98% | [15]; [18] 98% | [15]; at 50.0 µM 99.2% | [16]; at 11.0 µM 99% | [16]; at 33.0 µM 98% | [16]; at 100.0 µM 98%

CCOC(=O)/C(=C/c1cccc(Cl)c1)N(CC)CC
active: [1]; at 100.0 µM 96% | [2]; at 100.0 µM 96% | [4]; at 100.0 µM 93% | [5]; [18] 75% | [5]; at 50.0 µM 77.4% | [5]; at 100.0 µM 95% | [6]; [18] 86% | [6]; at 50.0 µM 78.5% | [6]; at 100.0 µM 95% | [7]; at 100.0 µM 93% | [8]; [18] 90% | [8]; at 50.0 µM 83% | [9]; at 100.0 µM 96% | [10]; [18] 94% | [10]; at 50.0 µM 87.5% | [11]; [18] 90% | [11]; at 50.0 µM 83.5% | [11]; at 100.0 µM 96% | [12]; at 100.0 µM 97% | [13]; at 100.0 µM 91% | [14]; at 100.0 µM 96% | [15]; [18] 83% | [15]; at 50.0 µM 78.2% | [16]; at 100.0 µM 95%
inactive: [1]; at 1.2 µM 10% | [1]; at 3.7 µM 13% | [1]; at 11.0 µM 12% | [1]; at 33.0 µM 49% | [2]; at 1.2 µM 8% | [2]; at 3.7 µM 13% | [2]; at 11.0 µM 22% | [2]; at 33.0 µM 43% | [3]; at 1.2 µM 37% | [3]; at 3.7 µM 29% | [3]; at 11.0 µM 34% | [3]; at 33.0 µM 45% | [3]; at 100.0 µM 57% | [4]; at 1.2 µM 8% | [4]; at 3.7 µM 9% | [4]; at 11.0 µM 27% | [4]; at 33.0 µM 51% | [5]; at 1.2 µM -1% | [5]; at 3.7 µM 5% | [5]; [17] 17% | [5]; at 11.0 µM 6% | [5]; at 33.0 µM 39% | [6]; at 1.2 µM 6% | [6]; at 3.7 µM 2% | [6]; [17] -22% | [6]; at 11.0 µM 7% | [6]; at 33.0 µM 46% | [7]; at 1.2 µM -12% | [7]; at 3.7 µM 10% | [7]; at 11.0 µM 12% | [7]; at 33.0 µM 46% | [8]; [17] 10% | [9]; at 1.2 µM 8% | [9]; at 3.7 µM -9% | [9]; at 11.0 µM 20% | [9]; at 33.0 µM 45% | [10]; [17] 43% | [11]; at 1.2 µM 30% | [11]; at 3.7 µM 18% | [11]; [17] 17% | [11]; at 11.0 µM 24% | [11]; at 33.0 µM 55% | [12]; at 1.2 µM 5% | [12]; at 3.7 µM 11% | [12]; at 11.0 µM 13% | [12]; at 33.0 µM 40% | [13]; at 1.2 µM 18% | [13]; at 3.7 µM 13% | [13]; at 11.0 µM 7% | [13]; at 33.0 µM 48% | [14]; at 1.2 µM 26% | [14]; at 3.7 µM 30% | [14]; at 11.0 µM 41% | [14]; at 33.0 µM 62% | [15]; [17] -9% | [16]; at 1.2 µM 13% | [16]; at 3.7 µM 14% | [16]; at 11.0 µM 17% | [16]; at 33.0 µM 35%
